# Like-named read-outs stand apart in the source and are kept apart here. In all, about 13,000 compounds went through this assay and about 3,200 (25%) showed an effect of 50% or more. The list shows a part of the results.
# System: P. falciparum stage V gametocytes
# Design: BacTiter-Glo ATP luminescence viability of purified stage V gametocytes in 384-well plates, per cent inhibition versus DMSO
# Settings: 48 h, 5 µM, inhibitor
SMILES,% Inhibition [%],% Inhibition (% Inhibition) [%]
CC(C)N1CCC(N(Cc2ccc(-c3ccc(C(F)(F)F)cc3)cc2)C(=O)Cn2c(SCc3cccc(F)c3F)nc(=O)c3ccccc32)CC1 [TCMDC-141312],121.2,–
Cc1ccnc2nc(C(=O)Nc3cc(C(F)(F)F)ccc3N3CCCCC3)nn12 [TCMDC-124492],-24.2,–
Cc1ccccc1C1CCN(c2ccc(C(=O)Nc3ccc(F)cc3)cn2)CC1 [TCMDC-134611],39.85,–
COc1ccccc1CCNc1nc(C)cc(N[C@@H](Cc2ccccc2)C(=O)Nc2ccccc2)n1 [TCMDC-134804],36.98,–
COc1ccc(C(=O)C2CC2CN2CC=C(c3c(C)[nH]c4ccccc34)CC2)cc1 (stereo not drawn) [TCMDC-136872],7.556,–
CCC[C@@H]([C@@H](CC1CCCCC1)C(=O)N[C@@H](CCCCNS(C)(=O)=O)C(=O)Nc1nccs1)N(O)C=O [TCMDC-138143],41.43,–
CC(C)Oc1ccc2ccccc2c1CNCCCCCCNCc1c(OC(C)C)ccc2ccccc12 [TCMDC-137965],107.1,–
c1ccc(Oc2ccc(Nc3ccnc4cc(-c5csc(CNCCN6CCOCC6)n5)ccc34)cc2)cc1 [TCMDC-138407],5.088,–
COCn1ncc2cc(-c3cccc(NC(=O)c4csc(NC(C)=O)n4)c3)ccc21 [TCMDC-133146],24.99,–
CC(C)(CNC(=O)[C@@H]1CCCN(CCOc2ccc(Cl)cc2)C1)c1nc(-c2ccc(Cl)c(O)c2)c(-c2ccncc2)[nH]1 [TCMDC-141125],7.649,–
O=C(COc1ccc(Cl)cc1)N1CCC(CN2CCC(c3c[nH]c4ccccc34)CC2)CC1 [TCMDC-139943],-35.41,–
Cc1cccc(C)c1OC(=O)CSc1nnc(-c2ccccc2O)o1 [TCMDC-125733],-18.5,–
CCCCCCOc1ccc(N2C(N)=NC(N)=NC2(C)C)cc1 [TCMDC-137369],25.73,–
COc1cc2nc(N3CCC(CNC(=O)c4ccc(-c5ccc(C(F)(F)F)cc5)cc4)CC3)nc(N)c2cc1OC [TCMDC-138716],114.6,–
Cc1ccc(NC(=O)c2ccc(CN3CCCN(Cc4cccc(O)c4)CC3)cc2)cc1F [TCMDC-136395],3.853,–
COc1ccc2nccc([C@@H](O)CN3CCC(NCc4nc5c(cc4Cl)SCC(=O)N5)C(F)C3)c2c1 (stereo partly drawn) [TCMDC-141717],–,2.766
COc1cc(C=CC(=O)N2CCC(CCN3CCC(c4c[nH]c5ccccc45)CC3)CC2)cc(OC)c1 [TCMDC-139938],103.2,–
CCN1CCN(c2cc(C)c3cc(NC(=O)c4cc(OC)cc(OC)c4)ccc3n2)CC1 [TCMDC-125575],-6.076,–
COc1ccc(CN2CCN(CCOC(c3ccccc3)c3ccc(Cl)cc3)CC2)c(O)c1 (stereo not drawn) [TCMDC-135692],28.74,–
CCOc1cc(Cl)c(C(C)NC(=O)c2cccc(OC)c2)cc1OCC (stereo not drawn) [TCMDC-125450],81.4,–
CC[C@H]1CN2CC[C@H]1C[C@H]2[C@H](O)c1cc(/C=C/c2ccc(F)cc2)nc2ccc(OC)cc12 [TCMDC-141367],91.47,–
NC1CCN(Cc2ccc(-c3cccc(-c4nc5ccc(F)cc5[nH]4)c3)cc2)C1 (stereo not drawn) [TCMDC-133838],61.76,–
Cn1c2c(c3ccccc31)CN(CCC1(c3ccc(Cl)c(Cl)c3)CN(C(=O)Cc3ccccc3)CCO1)CC2 (stereo not drawn) [TCMDC-135563],32.52,–

SMILES,% Inhibition [%],% Inhibition (% Inhibition) [%]
CC1(C)N=C(NC(=O)c2ccc([N+](=O)[O-])cc2)N=C(N)N1OCc1ccc2ccccc2c1 [TCMDC-131580],48.26,–
Nc1c(Cl)cc(C(O)CNCCCCCCOCCc2ccc(O)cc2)cc1Cl (stereo not drawn) [TCMDC-132086],21.31,–
O=C(Nc1ccc(-c2ccccc2)cc1)Nc1cccc(Cn2ncc(N3CCCNCC3)c(Cl)c2=O)c1 [TCMDC-141923],12.88,–
CC[C@H](C)CNC(=O)c1ccnc(-c2ccc(CNC3Cc4ccccc4C3)cc2)c1 [TCMDC-134253],2.834,–
O=C(C=Cc1ccc(Cl)c(Cl)c1)NCCCCCN1CCC(CCCNC(=O)c2sc3ccccc3c2Cl)CC1 [TCMDC-139573],86.01,–
O=C(NCCN1CCCC1)N1CCCN(c2ncnc3cc(-c4ccc(F)cc4)sc23)CC1 [TCMDC-134393],93.57,–
Nc1nc(N)c2c(ccc3c2ccn3CCCC(F)(F)F)n1 [TCMDC-138622],32.41,–
Cn1c(N)c(C(=O)CSc2nnc(-c3cccs3)n2Cc2ccccc2)c(=O)n(C)c1=O [TCMDC-124496],-5.537,–
CN1CCCN(Cc2ccc(-c3cccc(NC(=O)c4cccc(Cl)c4)c3)cc2)CC1 [TCMDC-132641],27.52,–
O=C(Nc1ccc(-c2nc3ccccc3[nH]2)cc1)c1ccc(N2CCOCC2)c([N+](=O)[O-])c1 [TCMDC-124372],-1.163,–
COc1ccc2ncc(Cl)c(NCC3(O)CCC(NCc4ccc5c(n4)NC(=O)CS5)CC3)c2n1 (stereo not drawn) [TCMDC-134671],11.29,–
Cc1cc(NCCC(=O)NCc2cccc(F)c2)nc(NCCc2ccc(F)cc2)n1 [TCMDC-134781],71.46,–
CCOC(=O)c1ccc(NC(=O)NNC(=O)c2ccc(CCN3CCC(c4nc(COCC(F)(F)F)c(-c5ccc(F)cc5)o4)CC3)cc2)cc1 [TCMDC-131907],11.96,–
O=C(Nc1cccc(CN2CCN(C(=O)c3ccccc3)CC2)c1)c1ccco1 [TCMDC-136321],-15.6,–
CN(C)c1ccc(-c2csc(C(=O)NC3CCN(Cc4ccc(C(C)(C)C)cc4)C3)c2)cc1 (stereo not drawn) [TCMDC-134476],63.77,–
N#Cc1ccc(-c2ccc(C(=O)NC3CCN(CCN4CCC(c5cn(CCO)c6ccccc56)CC4)CC3)cc2)cc1 [TCMDC-138858],-15.2,–
CC[C@H]1CN2CC[C@H]1C[C@H]2[C@H](O)c1cc(-c2ccc(F)cc2)nc2ccc(OC)cc12 [TCMDC-141195],81.45,–
CCCc1cc(N2CCC(N(CC)CC)C2)nc(Nc2ccc(OC)cc2)n1 (stereo not drawn) [TCMDC-132388],-68.85,–
CC(CN(C)C)C(=O)Nc1ccc(-c2ccc(-c3nc4ccc(F)cc4[nH]3)cc2)cc1 (stereo not drawn) [TCMDC-136778],6.212,–
COc1ccc2nccc([C@H](O)CN3CCC(NCc4ccc5c(c4C)OCCO5)CC3)c2n1 [TCMDC-136066],21.32,–
Nc1nc(N)c2c(CCc3ccc(Cl)c(Cl)c3)cccc2n1 [TCMDC-141976],-2.303,–
O=C(Nc1cc(F)cc(F)c1)N1CCOC(CCN2CCC3(CCc4ccccc43)CC2)(c2ccc(Cl)c(Cl)c2)C1 (stereo not drawn) [TCMDC-135331],-8.718,–
CN(C)CCCN1CCN(Cc2ccc(-c3ccc(-c4nc5ccccc5[nH]4)s3)cc2)CC1 [TCMDC-136769],73.2,–

SMILES,% Inhibition [%],% Inhibition (% Inhibition) [%]
Cc1csc2nc(C(C)c3ccc(NC(=O)c4cccs4)cc3)oc(=O)c12 (stereo not drawn) [TCMDC-139034],5.722,–
Cc1cc2cc(/C=C/C(=O)NC3CCC(CCN4CCc5ccc(C#N)cc5CC4)CC3)ccc2[nH]1 (stereo not drawn) [TCMDC-139673],-19.51,–
c1ccn2c(Sc3ncnc4sccc34)ncc2c1 [TCMDC-124602],29.96,–
COc1cc2nc(C)nc(Nc3cccc(Br)c3)c2cc1OC [TCMDC-131939],-0.682,–
CCNc1cc(C(=O)N[C@@H](Cc2ccccc2)[C@H](O)CNCc2cccc(OC)c2)c(OC)c(N2CCCCS2(=O)=O)c1 [TCMDC-134673],-8.62,–
Cc1ccc(C)c2sc(N3CCN(C(=O)c4ccc([N+](=O)[O-])o4)CC3)nc12 [TCMDC-124315],103,–
COc1cc(CCON2C(N)=NC(N)=NC2(C)C)cc(OC)c1OC [TCMDC-131368],-0.5645,–
Cc1nc(-c2cccc3c(NC(=O)Nc4ccc5nccc(N6CCN(C)CC6)c5c4)cccc23)no1 [TCMDC-139340],66.85,–
COC(=O)c1ccc2nc(-c3cc(OC)c(O)c(C(=O)NC4CCN(Cc5ccccc5)CC4)c3)[nH]c2c1 [TCMDC-140427],6.107,–
CCCC(C)n1ccc2c3c(N)nc(N)nc3ccc21 (stereo not drawn) [TCMDC-137964],-7.389,–
Cc1cc(NC(=O)c2cccs2)ccc1OC1CCN(Cc2ccc(F)cc2)CC1 [TCMDC-133743],2.358,–
O=C(Nc1cccc(-c2csc(-c3nc4ccccc4[nH]3)c2)c1)c1ccncc1 [TCMDC-132402],13.78,–
CCCCCN1CCCC(NS(=O)(=O)c2cccc(C(=O)Nc3cccc(C(F)(F)F)c3)c2)C1 (stereo not drawn) [TCMDC-132768],75.62,–
CC(C)C[C@H](Nc1ccc(C#N)c2ccccc12)C(=O)N[C@@H]1CCCc2ccccc21 [TCMDC-136088],59.15,–
COc1ccc(C(=O)C2CC2CN(C)CC(O)c2cc(C)c(OC)cc2C)cc1 (stereo not drawn) [TCMDC-136800],56.77,–
O=S(=O)(c1c(Cl)cc(Cl)cc1Cl)N1CCCCC(c2ccc(F)c(F)c2)=N1 [TCMDC-135420],-45.8,–
FC(F)(F)c1ccc(NC(=S)N2CCC(CCN3CCC(c4c[nH]c5ccccc45)CC3)CC2)cc1 [TCMDC-140188],107.1,–
O=C(NCCc1ccccc1)N(Cc1ccccc1-c1ccc(CNCCc2ccccc2)cc1)C1CCN(Cc2ccccc2)CC1 [TCMDC-140611],104.9,–
COc1ccc2c(NN=Cc3cccc(Cl)c3)cc(C)nc2c1 [TCMDC-142080],55.62,–
CCc1ccc(N2C(=O)C3C(Cc4ccc(OC(C)(C)C)cc4)NC4(C(=O)N(Cc5ccccc5)c5ccc(F)cc54)C3C2=O)cc1 (stereo not drawn) [TCMDC-139770],11.03,–
O=C1CCCC1Sc1nc2ccccc2c(=O)n1-c1ccc(Cl)c(Cl)c1 (stereo not drawn) [TCMDC-125029],-36.37,–
c1ccc(CCNc2ccnc(Nc3ccc4n[nH]nc4c3)n2)cc1 [TCMDC-136881],0.773,–
O=C(NCCCc1ccccc1)c1ccc(O)c(-c2cc(Cl)cc(Cl)c2)c1 [TCMDC-140159],-73.77,–

# — publication PMC4552634, “A New Set of Chemical Starting Points with Plasmodium falciparum Transmission-Blocking Potential for Antimalarial Drug Discovery” (PLoS ONE, 2015)
